{"source": "PubChem BioAssay (Tox21)", "note": "Unmarked numbers belong to inactive results. Active and inactive are the calls of the source. Calls follow the shape of the dose curve; as a rule, active = well fitted curve in the direction sought with a large enough effect in the repeat runs; inconclusive = weak or mixed curves; inactive = flat fitted curve, though single readings scatter. % is scaled to controls: 0 for no effect and ±100 for the full control effect.", "data": [{"assay": "qHTS assay to test for compound auto fluorescence at 535 nm (green) in HepG2 cells (AID 720675)", "conditions": "green autofluorescence 485/535 nm, 1 h; series mostly up to 91.3 µM", "values": [{"compound": "C/C=C/C=C/CCCCCCCO", "outcome": "inactive"}, {"compound": "Cc1cc(OI)c(C(C)C)cc1-c1cc(C(C)C)c(OI)cc1C", "outcome": "inactive"}, {"compound": "CCCCN(CCCC)CCCOC(=O)c1ccc(N)cc1", "fluorescence, % of fluorescein control": "0.038% [at 18.6 µM]"}, {"compound": "CCCCC1C(=O)N(c2ccccc2)N(c2ccc(O)cc2)C1=O", "note": "(stereo not drawn)", "fluorescence, % of fluorescein control": "-0.0204% [at 18.6 µM]"}, {"compound": "CC(C)(C)CC(C)(C)c1ccc(OCCO)cc1", "outcome": "inactive"}, {"compound": "CC(C)(C)C(=O)O", "outcome": "inactive"}, {"compound": "CCCCC/C(=C\\c1ccccc1)CO", "outcome": "inactive"}, {"compound": "C[N+]1(C)CCC(=C(c2ccccc2)c2ccccc2)CC1", "fluorescence, % of fluorescein control": "-0.0806% [at 18.6 µM]"}, {"compound": "CO[C@H]1C=CO[C@@]2(C)Oc3c(C)c(O)c4c(O)c(c5c(c4c3C2=O)=NC2(CCN(CC(C)C)CC2)N=5)NC(=O)/C(C)=C\\C=C/[C@H](C)[C@H](O)[C@@H](C)[C@@H](O)[C@@H](C)[C@H](OC(C)=O)[C@@H]1C", "outcome": "inactive"}, {"compound": "CCC(C)=O", "outcome": "inactive"}, {"compound": "C[N+](C)(C)CCOC(N)=O", "outcome": "inactive"}, {"compound": "CN1CCN(CCCN2c3ccccc3Sc3ccc(S(=O)(=O)N(C)C)cc32)CC1", "fluorescence, % of fluorescein control": "-0.102% [at 18.6 µM]"}, {"compound": "CCCCCC=CCC=CCCCCCCCC(=O)OCC", "outcome": "inactive"}, {"compound": "Cc1cc(O)c(C(C)C)cc1Cl", "outcome": "inactive"}, {"compound": "CCC(Cc1ccccc1)(C(=O)c1ccc(N2CCOCC2)cc1)N(C)C", "note": "(stereo not drawn)", "outcome": "inactive"}, {"compound": "CCOC(=O)[C@@H](C)Oc1ccc(Oc2nc3ccc(Cl)cc3o2)cc1", "outcome": "inactive"}, {"compound": "CC(=O)[C@H]1CC[C@H]2[C@@H]3C[C@H](C)C4=CC(=O)CC[C@]4(C)[C@H]3[C@@H](O)C[C@]12C", "fluorescence, % of fluorescein control": "-0.105% [at 18.6 µM]"}, {"compound": "CNCCCC1c2ccccc2C=Cc2ccccc21", "fluorescence, % of fluorescein control": "-0.0324% [at 18.6 µM]"}, {"compound": "CCc1c2c(nc3ccc(OC(=O)N4CCC(N5CCCCC5)CC4)cc13)-c1cc3c(c(=O)n1C2)COC(=O)[C@]3(O)CC", "outcome": "inactive"}, {"compound": "CC(=O)CC(c1ccc([N+](=O)[O-])cc1)c1c(O)c2ccccc2oc1=O", "note": "(stereo not drawn)", "fluorescence, % of fluorescein control": "0.0036% [at 18.6 µM]"}, {"compound": "CC(C)(CCl)c1ccccc1", "outcome": "inactive"}, {"compound": "CCC(C(=O)OCCN(CC)CC)c1ccccc1", "note": "(stereo not drawn)", "outcome": "inactive"}, {"compound": "CCOC(=O)c1ccccc1C", "outcome": "inactive"}, {"compound": "CC1CC(=O)NN=C1c1ccc(NCC(C)(C)NCC(O)COc2cc(Cl)ccc2C#N)cc1", "note": "(stereo not drawn)", "outcome": "inactive"}, {"compound": "CC[C@@H]([C@H](C)O)n1ncn(-c2ccc(N3CCN(c4ccc(OC[C@@H]5CO[C@@](Cn6cncn6)(c6ccc(F)cc6F)C5)cc4)CC3)cc2)c1=O", "outcome": "inactive"}, {"compound": "CCn1nc(C)c2c1C(=O)NCC(c1ccc(O)cc1)=N2", "outcome": "inactive"}, {"compound": "CCn1cc(C(=O)O)c(=O)c2cc(F)c(N3CCNCC3)nc21", "fluorescence, % of fluorescein control": "-0.0415% [at 18.6 µM]"}, {"compound": "CNC(=S)NC", "outcome": "inactive"}, {"compound": "CCCCOC(=O)CCS", "outcome": "inactive"}, {"compound": "Fc1c(F)c(F)c(Br)c(F)c1F", "outcome": "inactive"}, {"compound": "N#C/C(=C1\\SCC(c2ccccc2Cl)S1)n1ccnc1", "note": "(stereo not drawn)", "outcome": "inactive"}, {"compound": "CCC(C)(C)C1CCC(O)CC1", "note": "(stereo not drawn)", "outcome": "inactive"}, {"compound": "O=S(=O)(c1ccccc1)c1ccc(Cl)cc1", "outcome": "inactive"}, {"compound": "CC(C)OCC1CO1", "note": "(stereo not drawn)", "outcome": "inactive"}, {"compound": "c1cnc2c(n1)CCCC2", "outcome": "inactive"}, {"compound": "COC(=O)Nc1nc2ccc(C(=O)c3cccs3)cc2[nH]1", "outcome": "inactive"}, {"compound": "CCCCCCCCCCCC[N+](C)(C)CC(=O)[O-]", "outcome": "inactive"}, {"compound": "O=C(Nc1ccc([N+](=O)[O-])cc1)Nc1ccc([N+](=O)[O-])cc1", "outcome": "inactive"}]}]}
